Measurements reported in PubChem BioAssay.
The source made the active and inactive calls.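 How the source made its calls, unless noted: active means compounds that lower survival of HCT116 colon cancer cells in the luminescence readout, no numeric limit stated; inactive means the rest.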

Assays:
[1] = stimulators of nuclear beta-catenin in C2C12, primary screen, imaging, WNT3A-conditioned medium, mouse C2C12, NPC library (AID 1117326; in the data active means nuclear beta-catenin stimulation mostly above about 4.2%, no sharp cut-off; inactive means mostly below about 10%; further: reference of the scale not given here); conditions: stronger effect = higher value
[2] = stimulators of insulin release from INS-1E, primary screen, cell-based, 5 mM glucose, NPC library (AID 1117329;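 active means compound raises insulin release from rat beta cells at 5 mM glucose, no numeric limit stated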; further: reference of the scale not given here); conditions: rat INS-1E insulin secretion, at 10 µM, stronger effect = higher value
[3] = growth inhibition of GSK3B-pretreated HCT116 cells – cell-based, CellTiter-Glo, 0.2 to 20 µM (AID 1117336;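 active means compounds lowering colon cancer cell viability after pretreatment blocking the GSK3B kinase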); conditions: HCT116 viability after GSK3B inhibitor, at 20 µM, stronger effect = higher value
[4] = inhibition of endothelial tube formation, primary screen, imaging, VEGF stimulated, CD31 staining, tube area, NPC library (AID 1117340;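 active means compound that reduces growth-factor-driven endothelial tube area in a mixed cell culture, no cutoff stated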); conditions: VEGF-stimulated ADSC/ECFC co-culture, at 10 µM, stronger effect = higher value
[5] = glucagon-like peptide 1 release enhancers, primary assay, NCI-H716 cell line, NPC library (AID 1117341;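 active means compound raises GLP1 secretion from the human gut endocrine cells, with no numeric limit stated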; further: reference of the scale not given here); conditions: NCI-H716 cells, at 10 µM, stronger effect = higher value
[6] = HCT116 colon cancer cell growth inhibition, primary screen, CellTiter-Glo luminescence, NPC library (AID 1117342); conditions: at 20 µM (top of the series)
[7] = CellTiter-Glo luminescent readout of SW480 viability loss, NPC library primary (AID 1117343;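 active means compounds that lower viability of the colon cancer cells in the luminescence readout, with no numeric limit stated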); conditions: CellTiter-Glo luminescence; at 20 µM (top of the series)
[8] = decreased DLD-1 cellular survival, CellTiter-Glo luminescent readout, NPC compound collection, primary HTS (AID 1117346;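 active means compounds that lower survival of DLD-1 colon cancer cells in the luminescence readout, no cutoff given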); conditions: DLD-1 viability, CellTiter-Glo luminescence; at 20 µM (top of the series)

Compound | nuclear beta-catenin stimulation ([1]; at 10 µM) | nuclear beta-catenin stimulation ([1]; stimulation, at 2 µM) [%] | insulin secretion stimulation [2] | viability decrease [3] | tube area decrease [4] | GLP1 secretion stimulation [5] | inhibition of viability [6] | viability decrease (inhibition) [7] | viability decrease (inhibition) [8]
Nc1nc(=O)n([C@@H]2O[C@H](CO)[C@@H](O)[C@@H]2F)cc1I | 8% (inactive) | 1.8 | 0.8% (inactive) | 2.9% (inactive) | 74% (active) | -3.9% (inactive) | 23.7% (inactive) | 32.2% (inactive) | 23.1% (inactive)
CCc1ccc(C(=O)C(C)CN2CCCCC2)cc1 (stereo not drawn) | -0.3% (inactive) | -0.1 | 14.3% (inactive) | -4.9% (inactive) | -30.1% (inactive) | -1.5% (inactive) | 19.2% (inactive) | 7.4% (inactive) | -0.2% (inactive)
NC(=O)NC1N=C([O][Al])NC1=O (stereo not drawn) | 0.7% (inactive) | -0.2 | 0.3% (inactive) | 13.8% (inactive) | 0.8% (inactive) | -2.5% (inactive) | 2.07% (inactive) | 19.8% (inactive) | -4.5% (inactive)
Cc1onc(-c2c(F)cccc2Cl)c1C(=O)Cl | -0.1% (inactive) | 0.5 | 1.1% (inactive) | -3.1% (inactive) | -12.5% (inactive) | -1.4% (inactive) | 0.4% (inactive) | -2.6% (inactive) | 2.8% (inactive)
C[N+]1(CC2COC(c3ccccc3)(c3ccccc3)O2)CCCCC1 (stereo not drawn) | 1.5% (inactive) | -0.6 | 6.4% (inactive) | 7.4% (inactive) | -12.8% (inactive) | 0.7% (inactive) | 23.2% (inactive) | 10.8% (inactive) | 0.5% (inactive)
Cc1[nH]cnc1C[C@H]1CCc2c(C)c3ccccc3n2C1=O | 9.2% (inactive) | 0.9 | -0.4% (inactive) | 57.2% (active) | 55% (active) | -2.3% (inactive) | 92.8% (active) | 69.2% (active) | 65.3% (active)
C[C@H]1NCc2cc(-c3ccc4c(=O)c(C(=O)O)cn(C5CC5)c4c3OC(F)F)ccc21 | 4.5% (inactive) | 1.3 | 0.3% (inactive) | 2.4% (inactive) | 9.5% (inactive) | -0.7% (inactive) | 20.1% (inactive) | -3.4% (inactive) | 2.9% (inactive)
CCCCCCCCCCCCCC[N+](C)(C)Cc1ccccc1 | 55% (active) | -0.7 | 3.5% (inactive) | 99.5% (active) | 109% (active) | -0.6% (inactive) | 99.2% (active) | 101% (active) | 102% (active)
C[C@@]12CCC[C@H]1[C@@H]1CC[C@H]3C[C@@H](O)CC[C@]3(C)[C@H]1CC2 | 3% (inactive) | -0.1 | -1% (inactive) | 65.4% (active) | -28.4% (inactive) | 4% (inactive) | -11.6% (inactive) | 121% (active) | 103% (active)
CCCCCCCCCCCCCCCCCC(=O)O | 0.8% (inactive) | 0.7 | -1.2% (inactive) | -8.8% (inactive) | -12.7% (inactive) | -0.3% (inactive) | 1.8% (inactive) | 18.8% (inactive) | -6.85% (inactive)
N=C(N)n1cccn1 | 0.3% (inactive) | 0 | 9.4% (inactive) | -5.8% (inactive) | 4.7% (inactive) | -3.7% (inactive) | 6.5% (inactive) | 16.1% (inactive) | -2.6% (inactive)
CN(C)[C@@H]1C(=O)C(C(=O)NCN2CCCC2)=C(O)[C@@]2(O)C(=O)C3=C(O)c4c(O)cccc4[C@@](C)(O)C3C[C@@H]12 (stereo partly drawn) | 3.5% (inactive) | 3.1 | 2.3% (inactive) | -20.7% (inactive) | -7.9% (inactive) | 25.3% (active) | 3.4% (inactive) | -73.8% (inactive) | 2.6% (inactive)
CC1(C)OC(=O)Nc2ccc(Br)cc21 | 3% (inactive) | -1 | 6.1% (inactive) | 9.6% (inactive) | 13.5% (inactive) | -2% (inactive) | -4.8% (inactive) | 20.9% (inactive) | 2.5% (inactive)
CC(C)(C)C(=O)OCOC(=O)C1N2C(=O)CC2S(=O)(=O)C1(C)C (stereo not drawn) | -1.1% (inactive) | 1 | 1.4% (inactive) | 10.9% (inactive) | -21.6% (inactive) | -1.3% (inactive) | -4.1% (inactive) | -22.3% (inactive) | 4% (inactive)
Cc1c(C(=O)NCCO)[n+](=O)c2ccccc2n1[O-] | 5% (inactive) | 3 | -1.6% (inactive) | -6.4% (inactive) | 14% (inactive) | -0.4% (inactive) | 0.3% (inactive) | -17.1% (inactive) | -6.2% (inactive)
c1ccc(-c2nc[nH]c2-c2ccccc2)cc1 | 0.2% (inactive) | 2.7 | -1.3% (inactive) | -7.1% (inactive) | 12.1% (inactive) | 3.1% (inactive) | -17.5% (inactive) | 55% (active) | -0.05% (inactive)

Compound | nuclear beta-catenin stimulation ([1]; at 10 µM) | nuclear beta-catenin stimulation ([1]; stimulation, at 2 µM) [%] | insulin secretion stimulation [2] | viability decrease [3] | tube area decrease [4] | GLP1 secretion stimulation [5] | inhibition of viability [6] | viability decrease (inhibition) [7] | viability decrease (inhibition) [8]
CC(=O)Oc1ccc(C2(c3ccc(OC(C)=O)cc3)Oc3ccccc3NC2=O)cc1 | 54.6% (active) | 9.3 | 19.9% (inactive) | 91.8% (active) | 106% (active) | 1.6% (inactive) | 83.3% (active) | 60.2% (active) | 52.2% (active)
O=C(C1CCCCC1)N1CC(=O)N2CCCc3ccccc3C2C1 (stereo not drawn) | 1.4% (inactive) | 2.7 | 0.6% (inactive) | 6.6% (inactive) | 12.9% (inactive) | 5.2% (inactive) | -9.2% (inactive) | -250% (inactive) | -3.1% (inactive)
Cc1c(C)c2c(c(C)c1OC(=O)c1cccnc1)CC[C@@](C)(CCC[C@H](C)CCC[C@H](C)CCCC(C)C)O2 | -0.1% (inactive) | -0.2 | -0.2% (inactive) | 13.1% (inactive) | -9.8% (inactive) | 5.5% (inactive) | -2.9% (inactive) | -20.2% (inactive) | -13.8% (inactive)
NC(=S)N/N=C/c1cccnc1 | 0.4% (inactive) | 0.5 | -0.8% (inactive) | 0.7% (inactive) | -13.5% (inactive) | 1.9% (inactive) | -8.9% (inactive) | 38.7% (inactive) | 1.65% (inactive)
COc1cc(NS(=O)(=O)c2ccc(N)cc2)nc(C)n1 | 1.1% (inactive) | 10.1 | 2.8% (inactive) | -0.6% (inactive) | -13% (inactive) | 1% (inactive) | -4.3% (inactive) | -9% (inactive) | 6.1% (inactive)
CN(C)c1cc(NC(=O)CNC(C)(C)C)c(O)c2c1C[C@@H]1C[C@H]3[C@H](N(C)C)C(=O)C(C(N)=O)=C(O)[C@@]3(O)C(=O)C1=C2O | -0.8% (inactive) | -1.4 | -0.5% (inactive) | 70% (active) | -8.6% (inactive) | 3.4% (inactive) | 59.6% (active) | 72% (active) | 58.1% (active)
CCN1C(=O)c2ccccc2C1Nc1ccc(OCCN2CCCCC2)cc1 (stereo not drawn) | 0.7% (inactive) | 0.3 | 18.5% (inactive) | 10.5% (inactive) | 14.2% (inactive) | 7.7% (inactive) | 47.4% (inactive) | 13.4% (inactive) | -3.1% (inactive)
Cc1ccc(O)c(-n2nc3ccccc3n2)c1 | -0.7% (inactive) | -0.3 | -1.4% (inactive) | 8.75% (inactive) | -28.1% (inactive) | 4.2% (inactive) | -0.8% (inactive) | 40.7% (inactive) | 13.8% (inactive)
N[C@@H](CSSC[C@H](N)C(=O)O)C(=O)O | 1.1% (inactive) | 3.2 | -2.2% (inactive) | 0.8% (inactive) | -4% (inactive) | 3.6% (inactive) | -21.6% (inactive) | 38.7% (inactive) | 8.45% (inactive)
Cc1cc(OCCOCC[N+](C)(C)Cc2ccccc2)ccc1C(C)(C)CC(C)(C)C | 3% (inactive) | 6.8 | 0.6% (inactive) | 101% (active) | 107% (active) | 98.1% (active) | 102% (active) | 141% (active) | 103% (active)
Cc1c(C)c2c(c(C)c1OC(=O)CCC(=O)O)CC[C@@](C)(CCC[C@H](C)CCC[C@H](C)CCCC(C)C)O2 | -0.9% (inactive) | -0.6 | 2.6% (inactive) | 36.4% (inactive) | 61.9% (active) | -3.2% (inactive) | 54.9% (active) | 75% (active) | 66% (active)
COc1ccc(C(=O)N2CCN(CC(=O)N3CCOCC3)CC2)cc1 | 0.8% (inactive) | 5.2 | 3.1% (inactive) | 6.4% (inactive) | 2.1% (inactive) | 0.6% (inactive) | 4.3% (inactive) | -11.3% (inactive) | 3.3% (inactive)
COc1ccc2c(c1)CCCC2=O | 1.5% (inactive) | -0.1 | 1.3% (inactive) | 5.2% (inactive) | 13.5% (inactive) | 0.1% (inactive) | 8.5% (inactive) | -3.8% (inactive) | -12% (inactive)
CN(C)CCN(Cc1ccsc1)c1ccccn1 | -1.6% (inactive) | 1.7 | 1.3% (inactive) | 4.6% (inactive) | -14.7% (inactive) | -2.8% (inactive) | 5.1% (inactive) | -0.5% (inactive) | -3.9% (inactive)
O=C(O)CNC(=O)c1ccccc1I | -0.5% (inactive) | 1.7 | 0.3% (inactive) | 16% (inactive) | 5.3% (inactive) | 0.7% (inactive) | 4.1% (inactive) | 10.4% (inactive) | -17.7% (inactive)
C/C(=C(\CCO)SS/C(CCO)=C(\C)N(C=O)Cc1cnc(C)nc1N)N(C=O)Cc1cnc(C)nc1N | 0.2% (inactive) | -0.9 | 0.9% (inactive) | -14.3% (inactive) | -4.4% (inactive) | -0.7% (inactive) | 0.6% (inactive) | -11.8% (inactive) | 7.4% (inactive)
